The record followed here is paper PMC4336329 (PLoS ONE, 2015).

Molecules are shown by their SMILES. Out of some 310,000 compounds screened, about 14,000 (4.5%) showed an effect of 50% or more. The effect is printed as a negative number. What follows is part of a selection rich in strong results, with near analogues and random picks from the rest.
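Note: peak tail current of the secondary pulse compared with the same well before compound.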

The target of the experiment is human ether-à-go-go-related gene (hERG) potassium channel (human, UniProt Q12809). Briefly: primary screen, population patch clamp on CHO cells stably expressing hERG; higher = less effect of the substance.
Chain of human ether-à-go-go-related gene (hERG) potassium channel (Q12809 whole entry, looked up): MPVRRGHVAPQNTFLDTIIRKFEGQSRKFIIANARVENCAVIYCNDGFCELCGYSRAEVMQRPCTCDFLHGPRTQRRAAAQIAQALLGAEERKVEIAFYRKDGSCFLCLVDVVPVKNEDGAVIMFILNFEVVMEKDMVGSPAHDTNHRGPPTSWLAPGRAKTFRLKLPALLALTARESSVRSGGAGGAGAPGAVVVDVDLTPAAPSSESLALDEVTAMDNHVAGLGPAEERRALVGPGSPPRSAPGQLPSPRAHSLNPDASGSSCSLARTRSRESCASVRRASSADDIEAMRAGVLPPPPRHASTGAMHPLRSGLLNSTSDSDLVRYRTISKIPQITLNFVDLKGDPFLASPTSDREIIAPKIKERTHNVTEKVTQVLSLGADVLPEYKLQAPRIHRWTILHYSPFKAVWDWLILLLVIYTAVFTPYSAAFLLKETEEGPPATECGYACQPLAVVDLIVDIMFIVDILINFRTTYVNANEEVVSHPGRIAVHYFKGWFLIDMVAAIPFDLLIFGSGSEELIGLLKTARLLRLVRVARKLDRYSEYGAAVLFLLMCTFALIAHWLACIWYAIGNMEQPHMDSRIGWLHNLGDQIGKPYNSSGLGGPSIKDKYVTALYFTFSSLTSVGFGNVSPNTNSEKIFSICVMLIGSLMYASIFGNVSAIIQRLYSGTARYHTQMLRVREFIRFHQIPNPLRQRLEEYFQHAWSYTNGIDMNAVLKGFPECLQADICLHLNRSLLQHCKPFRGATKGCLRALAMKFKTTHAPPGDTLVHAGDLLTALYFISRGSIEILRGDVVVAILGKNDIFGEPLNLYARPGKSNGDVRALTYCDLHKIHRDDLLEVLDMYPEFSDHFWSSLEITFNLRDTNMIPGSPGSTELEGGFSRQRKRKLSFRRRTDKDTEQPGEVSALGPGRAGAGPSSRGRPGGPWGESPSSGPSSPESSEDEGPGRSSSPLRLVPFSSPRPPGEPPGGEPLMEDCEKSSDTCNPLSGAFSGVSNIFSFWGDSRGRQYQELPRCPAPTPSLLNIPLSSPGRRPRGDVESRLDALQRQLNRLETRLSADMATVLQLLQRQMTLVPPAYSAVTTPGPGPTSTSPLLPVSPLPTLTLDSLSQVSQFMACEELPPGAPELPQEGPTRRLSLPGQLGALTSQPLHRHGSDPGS
Take `Cc1ccc2cc(CN(CCc3ccccc3)C(=S)NCCCN(C)C)c(=O)[nH]c2c1`: the “hERG current change (%, negative = inhibition) at 10uM” value was -72%.
On to `Cc1c(N)c(C(C)(C)C)cc(C(C)(C)C)c1[N+](=O)[O-]`, for which the “hERG current change (%, negative = inhibition) at 10uM” value is on record as 0.751%.
As for `COc1cccc(C(=O)NC2CC3CCC(C2)N3Cc2ccccc2)c1` (stereo not shown), the “hERG current change (%, negative = inhibition) at 10uM” value is listed as -28.7%.
Regarding `O=C(COC(=O)c1ccc(NS(=O)(=O)c2ccc3c(c2)OCCO3)cc1)NC1CC1`, the “hERG current change (%, negative = inhibition) at 10uM” value was found to be -1.56%.
Turning to `Cc1cccn2c(=O)c3cc(C(=O)NCc4ccco4)c(=N)n(C4CCCC4)c3nc12`, the “hERG current change (%, negative = inhibition) at 10uM” value is recorded as -78.8%.
Consider `CCCn1c(N)c(C(=O)COC(=O)CNC(=O)c2ccc(C)c(C)c2)c(=O)n(C)c1=O`, for which the “hERG current change (%, negative = inhibition) at 10uM” value is on record as -78.1%.
For the compound `Cc1nonc1NC(=O)CSc1nnc(-c2ccoc2C)n1CC(C)C`, the “hERG current change (%, negative = inhibition) at 10uM” value was -17.1%.
With `CCCNCc1cc(OC)c(OCc2ccccc2)cc1Br.Cl`, the “hERG current change (%, negative = inhibition) at 10uM” value came out at -28.2%.
Regarding `O=S(=O)(Nc1nnc(-c2ccccc2)s1)c1ccc(Cl)cc1`, the “hERG current change (%, negative = inhibition) at 10uM” value stood at 0.769%.
In the case of `O=[N+]([O-])c1ccc(-c2nc3ccc([N+](=O)[O-])cc3[nH]2)cc1`, the “hERG current change (%, negative = inhibition) at 10uM” value is reported as -27.9%.
With `Cc1cc(C)cc(NC(=O)N2CCN(C/C=C/c3ccccc3)CC2)c1`, the “hERG current change (%, negative = inhibition) at 10uM” value was -69%.
Turning to `O=C(NCc1ccco1)C1CCN(Cc2ccc(F)cc2)CC1.O=C(O)C(=O)O`, the “hERG current change (%, negative = inhibition) at 10uM” value was -15.4%.
`Cc1ccc(/C=N/n2c(C)nc3ccccc3c2=O)o1`: the “hERG current change (%, negative = inhibition) at 10uM” value is listed as 10.9%.
For the compound `CN(C)c1cc[n+](CC(=O)c2ccc(-c3ccccc3)cc2)cc1.[Cl-]`, the “hERG current change (%, negative = inhibition) at 10uM” value amounted to -2.97%.
`CCc1ccc(-c2cc(C)no2)cc1S(=O)(=O)NCCN1CCC(C)CC1`: the “hERG current change (%, negative = inhibition) at 10uM” value was -7.14%.
Regarding `Cc1cccc(Cn2c(N3CCN(C)CC3)nc3c2c(=O)[nH]c(=O)n3C)c1`, the “hERG current change (%, negative = inhibition) at 10uM” value is listed as -50.7%.
With `CCCCCC(=O)Nc1cccc(C2=NOC3(C2)C[C@H](C(N)=O)N(C(=O)COc2ccc(Cl)cc2)C3)c1` (stereo partly shown) the figure was -22%; with `COc1ccc(CCNC(=O)CCCN2C(=O)c3ccccc3C2=O)cc1`, 2.74%.
In the case of `COc1ccccc1NC(=O)CN(Cc1ccco1)C(=O)c1ccc(-n2nc(C)cc2C)cc1`, the “hERG current change (%, negative = inhibition) at 10uM” value was -51.2%.
For the compound `CN(C)C=O.COc1ccccc1NC(=O)C1=C(C)NC(=O)NC1c1ccccc1[N+](=O)[O-]` (stereo not shown), the “hERG current change (%, negative = inhibition) at 10uM” value is 7.42%.
For the compound `COCCCNC(=O)CCc1nc2cccnc2n1Cc1ccccc1`, the “hERG current change (%, negative = inhibition) at 10uM” value is -29.8%.
With `CCOC(=O)C1=C(C)Nc2ccccc2N=C1NC(=O)c1cccc(S(=O)(=O)NCc2ccccc2)c1` the figure was -19.4%; with `Cc1cccc(NS(=O)(=O)c2c(C)nc3scc(C)n3c2=O)c1`, -65.2%; with `Cc1ccc2c(c1)nnn2C1CCN(CC(=O)NCCc2ccccc2)CC1`, -50.4%.
Regarding `Cc1cc(OCC(=O)OC(C)(C)C)c2c3c(c(=O)oc2c1)CCC3`, the “hERG current change (%, negative = inhibition) at 10uM” value was 5.64%.
`Cn1c(-c2ccc3c(c2)OCO3)cnc1NCc1cccc(O)c1.O=C(O)C(=O)O`: the “hERG current change (%, negative = inhibition) at 10uM” value is listed as -23.1%.
Consider `CC(C)CC(=O)NC(=S)Nc1sc2c(c1C(N)=O)CCC2`, for which the “hERG current change (%, negative = inhibition) at 10uM” value is listed as 15.7%.
`Cc1nn(-c2ccccc2)c(Cl)c1/C=N/NC(=O)c1ccccc1F`: the “hERG current change (%, negative = inhibition) at 10uM” value was 14.6%.
Regarding `Cc1cc(=O)oc2cc(OCC(=O)NC3CCN(Cc4ccccc4)CC3)ccc12`, the “hERG current change (%, negative = inhibition) at 10uM” value is on record as -63.9%.
For `COc1cccc(CNCCc2ccc(F)cc2)c1.O=C(O)C(=O)O`, the “hERG current change (%, negative = inhibition) at 10uM” value is on record as -9.82%.
In the case of `Cc1cccc(-c2onc3ccc(C(=O)/C=C/N(C)C)cc23)c1`, the “hERG current change (%, negative = inhibition) at 10uM” value is on record as -42%.
As for `CCn1cc(C(=O)NC2CCCCCC2)c(=O)c2cc(S(=O)(=O)N3CCCCC3)ccc21`, the “hERG current change (%, negative = inhibition) at 10uM” value is 8.24%.
Take `C=C(C)Cn1c(-c2ccc(OC)cc2)nc2ccccc21`: the “hERG current change (%, negative = inhibition) at 10uM” value was -23.4%.
Regarding `CCOC(=O)C1CCCN(Cc2nc(N)nc(Nc3ccc(OC)cc3)n2)C1` (stereo not shown), the “hERG current change (%, negative = inhibition) at 10uM” value is -75.6%.
Next, `CC(=O)N1CCC2(CC1)CC(=O)c1cc(OCC(=O)N3CCN(C)CC3)ccc1O2`: 1.86%; `COc1cc(NC(=O)c2c(F)c(F)c(OC)c(F)c2F)ccc1NC(=O)c1cccs1`: 11.2%.
Next, `Cc1ccc(S(=O)(=O)N(C)CC(=O)O/N=C(\N)c2ccc([N+](=O)[O-])cc2)cc1`: -45.9%; `COc1ccc(-n2c(N)c(C(=O)NCc3ccco3)c3nc4ccccc4nc32)c(OC)c1`: 0.913%; `CC(C)CNC(=O)[C@H](Cc1ccccc1)NC(=O)c1ccco1`: -6.82%.
Take `Cc1nc2ncnn2c(C)c1CCC(=O)N1CCN(Cc2ccccc2)CC1`: the “hERG current change (%, negative = inhibition) at 10uM” value is -7.67%.
As for `Cc1cc(C(=O)C(=O)NC(C)C)c(C)n1-c1ccc([N+](=O)[O-])cc1`, the “hERG current change (%, negative = inhibition) at 10uM” value is -22.8%.
Consider `Cc1cc(C)c(C)c(S(=O)(=O)N[C@@H](C)C(=O)OCc2cc(=O)n3cc(Br)ccc3n2)c1C`, for which the “hERG current change (%, negative = inhibition) at 10uM” value is -47%.
In the case of `CN1CCN(S(=O)(=O)c2ccc(NC(=O)c3ccccc3Cl)cc2)CC1`, the “hERG current change (%, negative = inhibition) at 10uM” value is 8.9%.
